# Reference: PubChem BioAssay (NCATS)
# Results filed as inconclusive are left out. Active and inactive are the calls of the source. Unless noted, how the calls were made is not given here.
# What was measured:
# [1] = qHTS profiling of the MIPE4 collection as inhibitors of Plasmodium falciparum (3D7) proliferation (AID 743344);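 further: scaled between DMSO vehicle wells and 0.29 µM artemisinin as full inhibition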; conditions: P. falciparum 3D7 in erythrocytes, SYBR Green DNA fluorescence, 72 h; at 28.5 µM unless noted
# Method in brief: (§1)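 Parasite DNA was quantified by SYBR Green I fluorescence (ex 485, em 535 nm) after overnight lysis in saponin/Triton buffer at room temperature. Cultures at 0.3% parasitemia and 2.5% hematocrit were first exposed to compound for 72 h at 37 C; signals were normalised to artemisinin (0.29 uM) and vehicle wells.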
# [2] = qHTS profiling of the MIPE4 collection as inhibitors of Plasmodium falciparum (DD2) proliferation (AID 743345); conditions: P. falciparum Dd2 in erythrocytes, SYBR Green DNA, 72 h; at 28.5 µM unless noted
# Method in brief: as §1
# [3] = qHTS profiling of the MIPE4 collection as inhibitors of Plasmodium falciparum (DD2) proliferation (Rep 2) (AID 743346); conditions: P. falciparum Dd2 in erythrocytes, SYBR Green DNA, 72 h; at 28.5 µM unless noted
# Method in brief: as §1
# [4] = qHTS profiling of the MIPE4 collection as inhibitors of Plasmodium falciparum (HB3) proliferation (AID 743347);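 further: plate controls were DMSO vehicle wells for no effect and artemisinin wells for full effect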; conditions: P. falciparum HB3 in erythrocytes, SYBR Green DNA, 72 h; at 28.5 µM unless noted
# Method in brief: as §1
# [5] = High-throughput drug toxicity screening in the BPDCN cell line Gen2.2 (AID 1224824); conditions: Gen2.2 BPDCN cells; at 45.8 µM (top of the series) unless noted;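 further: cells exposed to compounds for 48 h before reading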
# Method in brief: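 Seed 500 exponentially growing Gen2.2 cells/well; add compounds by pin tool; incubate 48 h, 37 °C, 5% CO2; add CellTiter-Glo, 15 min RT; read luminescence. % activity vs DMSO (100%) and bortezomib (0%).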
# [6] = qHTS assay for measurement of the activity of small molecule inhibitors on Zika virus induced Caspase-3 activity in human astrocytoma cells (AID 1224859; active means well fitted curve in the direction sought with a large enough effect; an effect the other way counts as inactive or inconclusive;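 further: plate controls were ZIKV-infected untreated cells for no effect and uninfected cells for full effect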)
# Method in brief: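 Luminescence read-out (Caspase-Glo 3/7, 30 min RT) of caspase activity in SNB-19 cells infected 6 h with ZIKV, 2 FFU/cell, after 1 h compound pretreatment; % inhibition from induction normalised to uninfected (0%) and infected (100%) wells.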
# [7] = qHTS Screen of the MIPE 4.0 Collection Against Ewings Sarcoma (TC32) (AID 1259256; active means well fitted curve in the direction sought with a large enough effect; an effect the other way counts as inactive or inconclusive; further: nearly all actives have a fitted effect of over 45% in size; further: potency means the concentration at half of the fitted maximal effect)
# Method in brief: (§2)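 Dose series incubated 48 h with cells in RPMI plus 5% FBS, glutamine and penicillin/streptomycin; cell viability then quantified via CellTiter-Glo.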
# [8] = High-throughput drug toxicity screening in the BPDCN cell line Cal-1 (AID 1224825); conditions: Cal-1 BPDCN cell viability, qHTS; at 45.8 µM (top of the series) unless noted
# Method in brief: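 CellTiter-Glo luminescence after 48 h compound exposure; percent activity scaled with DMSO as 100% and bortezomib (9.2 uM final) as 0%. Cal-1 cells seeded at 500/well in RPMI, 10% FBS, no phenol red.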
# [9] = Identifying Small Molecule Inhibitors of Pancreatic Cancer Stem Cells (A278, Adherent) (AID 1259361; active means well fitted curve in the direction sought with a large enough effect; an effect the other way counts as inactive or inconclusive;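 further: viability read after 48 h compound exposure; nearly all actives have a fitted effect of over 35% in size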)
# Method in brief: (§3)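 Endpoint: ATP-based luminescence, 48 h drug exposure. Bortezomib at 9.2 uM final as full-kill control; DMSO vehicle as negative control; activity normalized between vehicle and cell-free wells.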
# [10] = qHTS Screen of the MIPE 4.0 Collection Against Ewings Sarcoma (TC71) (AID 1259253; active means well fitted curve in the direction sought with a large enough effect; an effect the other way counts as inactive or inconclusive; further: potency means the concentration at half of the fitted maximal effect; nearly all actives have a fitted effect of over 40% in size)
# Method in brief: as §2
# [11] = qHTS Screen of the MIPE 4.0 Collection Against Ewings Sarcoma (EW8) (AID 1259255; active means well fitted curve in the direction sought with a large enough effect; an effect the other way counts as inactive or inconclusive;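 further: 100% = DMSO-treated cells and 0% = medium-only wells without cells; nearly all actives have a fitted effect of over 35% in size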)
# Method in brief: as §2
# [12] = qHTS assay for measurement of the activity of small molecule inhibitors on Zika virus induced Caspase-3 activity in human iPSC derived neural progenitor cells (hNPCs) (AID 1224857; active means well fitted curve in the direction sought with a large enough effect; an effect the other way counts as inactive or inconclusive; further: % of control where 0% means no effect; nearly all actives have a fitted effect of over 65% in size)
# Method in brief: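 hNPCs seeded 350 cells/well, cultured 16–20 h; compounds added 1 h before ZIKV (2 FFU/cell), 37 C 6 h. Caspase-Glo 3/7 luminescence after 30 min RT; % inhibition from induction scaled to uninfected (0%) and infected (100%) wells.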
# [13] = qHTS profiling for inhibitors of Plasmodium falciparum (HB3) proliferation (AID 743324; active means well fitted curve in the direction sought with a large enough effect; an effect the other way counts as inactive or inconclusive;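 further: 100% = DMSO vehicle wells and 0% = artemisinin-treated control wells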); conditions: Plasmodium falciparum HB3 blood-stage proliferation; at 28.7 µM (top of the series)
# Method in brief: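 SYBR Green fluorescence (485 ex/535 em) of lysed cultures, incubated overnight at room temperature in the dark, quantifies parasite DNA. Infected erythrocytes at 0.3% parasitemia and 2.5% hematocrit were exposed 72 h; values normalized to DMSO and 0.29 uM artemisinin controls.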
# [14] = Identifying Small Molecule Inhibitors of Pancreatic Cancer Stem Cells (SN12C, Adherent) (AID 1259358; active means well fitted curve in the direction sought with a large enough effect; an effect the other way counts as inactive or inconclusive;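 further: cell survival measured after 48 h of compound exposure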; further: potency means the concentration at half of the fitted maximal effect)
# Method in brief: as §3
# [15] = Identifying Small Molecule Inhibitors of Pancreatic Cancer Stem Cells (A2780, Spheroid) (AID 1259357; active means well fitted curve in the direction sought with a large enough effect; an effect the other way counts as inactive or inconclusive;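 further: spheroids pre-formed over 14 days in stem cell medium on hydrogel; compound exposure lasted 48 h before the ATP luminescence read; 100% = DMSO treated cells and 0% = wells without cells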); conditions: Potency: A2780 spheroid viability
# Method in brief: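 Luminescent ATP readout (CellTiter-Glo) quantifies surviving cells after a 48 h drug incubation. Normalization uses DMSO wells as no inhibition and media-only wells as full inhibition; bortezomib served as positive control.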
# [16] = Identifying Small Molecule Inhibitors of Pancreatic Cancer Stem Cells (Panc1, Adherent) (AID 1259362; active means well fitted curve in the direction sought with a large enough effect; an effect the other way counts as inactive or inconclusive;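 further: compound exposure lasted 48 h before the viability read; plate controls were DMSO-treated cells for no effect and cell-free media wells for full effect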); conditions: Potency: viability
# Method in brief: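 Viability is scored by CellTiter-Glo luminescence 48 h after dosing, expressed as percent activity against vehicle and no-cell references. Spheroid formats rely on cells cultured 14 days in stem cell media beforehand.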
smiles,measurement,setting,value
O=C1c2c(O)cc(O)cc2O[C@H](c2cc(O)c(O)c(O)c2)[C@H]1O,"parasite growth, % of DMSO control",[1],85.4%
same,"parasite growth remaining, % of DMSO control (lower = more inhibition)",[2],85.1%
same,"parasite growth, % of control (lower = inhibition)",[3],78.7%
same,"growth, % of control",[4],102%
same,"cell viability, % of control (lower = more cytotoxic)",[5],112%
same,Potency,[6],inactive
same,Potency,[7],inactive
O=C(CCCCCCC(=O)Nc1ccccc1)NO,"cell viability, % of control (lower = more cytotoxic)",[5],171%
same,viability (% of control),[8],7.8%
same,IC50 (viability decrease),[9],3.4 µM (active)
O=C1NC(=O)C(=Cc2ccc(-c3ccc(F)cc3)o2)S1,"parasite growth, % of control (lower = inhibition)",[3],91.6%
same,"growth, % of control",[4],75.6%
same,"cell viability, % of control (lower = more cytotoxic)",[5],57.7%
same,viability (% of control),[8],95.6%
same,Potency,[10],23.5 µM (active)
same,Potency,[11],inactive
O=C(O)[C@H]1O[C@H](Oc2cc3oc(-c4ccccc4)cc(=O)c3c(O)c2O)[C@H](O)[C@@H](O)[C@H]1O,"parasite growth, % of control (lower = inhibition)",[3],57.6%
same,"growth, % of control",[4],96.3%
same,"cell viability, % of control (lower = more cytotoxic)",[5],46.5%
same,Potency,[12],inactive
same,Potency,[6],inactive
same,Potency,[7],18.7 µM (active)
CCC(=O)O[C@]1(C(=O)CO)CC[C@H]2[C@@H]3CCC4=CC(=O)CC[C@]4(C)[C@@H]3CC[C@@]21C,"parasite growth, % of DMSO control",[1],37.1%
same,"parasite growth, % of control (lower = inhibition)",[3],38.1%
same,"growth, % of control",[4],31%
same,"cell viability, % of control (lower = more cytotoxic)",[5],84.6%
same,Potency,[12],inactive
same,Potency,[6],inactive
same,Potency,[11],inactive
same,Potency,[7],inactive
CN(C)C1CCN(C(=O)c2ccc(NC(=O)Nc3nc(N4CCOCC4)nc(N4CCOCC4)n3)cc2)CC1,"remaining proliferation (% of control), lower = more inhibition",[13],2.09%
same,"parasite growth, % of DMSO control",[1],5.78%
same,"parasite growth remaining, % of DMSO control (lower = more inhibition)",[2],7.83%
same,"parasite growth, % of control (lower = inhibition)",[3],9.5%
same,"growth, % of control",[4],4.82%
same,"cell viability, % of control (lower = more cytotoxic)",[5],6.71%
same,Potency,[12],inactive
same,Potency,[6],inactive
same,Potency,[10],0.0743 µM (active)
same,Potency,[14],0.0074 µM (active)
same,IC50 (viability decrease),[9],0.0148 µM (active)
OC[C@H]1O[C@@H](n2cnc3c2NC=NC[C@@H]3O)C[C@H]1O,"remaining proliferation (% of control), lower = more inhibition",[13],99.7%
same,"parasite growth, % of DMSO control",[1],81.4%
same,"parasite growth remaining, % of DMSO control (lower = more inhibition)",[2],92.5%
same,"parasite growth, % of control (lower = inhibition)",[3],146%
same,"growth, % of control",[4],97.8%
same,"cell viability, % of control (lower = more cytotoxic)",[5],188%
same,Potency,[12],inactive
same,Potency,[6],inactive
same,Potency,[15],inactive
same,Potency,[14],inactive
same,IC50 (viability decrease),[9],20.9 µM (active)
same,Potency,[16],inactive
O=C1NC(=O)C(=Cc2ccc3c(c2)OC(F)(F)O3)S1,"parasite growth, % of DMSO control",[1],86.7%
same,"parasite growth remaining, % of DMSO control (lower = more inhibition)",[2],95.4%
same,"parasite growth, % of control (lower = inhibition)",[3],126%
same,"growth, % of control",[4],125%
same,"cell viability, % of control (lower = more cytotoxic)",[5],54.2%
same,Potency,[12],inactive
same,Potency,[6],inactive
COc1cc2c(cc1OC)CN(CCc1ccc(NC(=O)c3cc(OC)c(OC)cc3NC(=O)c3cnc4ccccc4c3)cc1)CC2,"parasite growth, % of DMSO control",[1],39.1%
same,"parasite growth, % of control (lower = inhibition)",[3],83.4%
same,"growth, % of control",[4],93.6%
same,"cell viability, % of control (lower = more cytotoxic)",[5],115%
same,Potency,[6],inactive
same,Potency,[7],5.9 µM (active)
